Giardia kill: kills Giardia lamblia | 0.15% of 340,000 active | Giardia lamblia trophozoite viability | activity change, % at 7.66 µM, hits read low | AID 540267; in the data active = activity change below about -80%; inconclusive = between about -30% and that limit;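 also: parasites exposed to compound for two days anaerobically before the ATP read; % is scaled to controls: 0 for no effect and ±100 for the full control effect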
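Killing of trophozoites was scored by loss of ATP luminescence after a 48 hrs anaerobic exposure to compounds at 37 deg C, using 100 cells per well.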
SW480 rerep: induces DNA re-replication in SW480 colon adenocarcinoma cells. SW480 DNA re-replication, Hoechst DNA content imaging, 48 h. Potency, µM (titrated, usually from 46.1 µM), without a hit: top-dose re-replication activation, actives largely listed as activators. 1.8% of 340,000 active. AID 624297; also: potency is read from the fitted curve at half-maximal effect; % of control where 0% means no effect; nearly all actives have a fitted effect of over 55% in size
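Compounds, transferred as 23 nL by pin tool, were incubated with cells for 48 hr; DNA content per nucleus was then quantified by Hoechst staining and fluorescence plate imaging.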
RORgamma inh: inhibitors of mouse ROR gamma transcriptional activity. P51450. Drosophila S2 Gal4-RORgamma UAS-luciferase reporter, 20 h. Potency, µM (doses to about 53.6 µM), for inactives: at the highest dose activity change, negative = inhibition, usual class: inhibitors. 5.4% of 310,000 active. AID 2551; also: potency is read from the fitted curve at half-maximal effect; % is scaled to controls: 0 for no effect and ±100 for the full control effect; nearly all actives have a fitted effect of over 60% in size
Target sequence (P51450 whole entry, looked up, the tested form may be a part): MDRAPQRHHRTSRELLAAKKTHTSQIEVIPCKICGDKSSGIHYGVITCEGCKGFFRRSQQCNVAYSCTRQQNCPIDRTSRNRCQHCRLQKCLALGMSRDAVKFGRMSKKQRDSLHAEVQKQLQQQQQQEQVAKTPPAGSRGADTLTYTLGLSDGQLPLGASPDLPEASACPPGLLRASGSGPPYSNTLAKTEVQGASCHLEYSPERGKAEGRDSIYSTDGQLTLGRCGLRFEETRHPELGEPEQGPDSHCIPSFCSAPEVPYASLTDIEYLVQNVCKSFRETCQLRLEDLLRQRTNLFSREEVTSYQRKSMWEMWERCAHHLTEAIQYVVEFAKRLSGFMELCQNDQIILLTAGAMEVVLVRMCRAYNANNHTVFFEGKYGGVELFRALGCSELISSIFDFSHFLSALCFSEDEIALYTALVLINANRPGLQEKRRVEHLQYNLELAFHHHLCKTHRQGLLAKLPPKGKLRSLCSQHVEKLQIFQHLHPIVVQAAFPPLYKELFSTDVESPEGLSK
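In this cell-based reporter format, copper sulfate (700 uM final) drives Gal4–ROR gamma fusion expression from a metallothionein promoter in Drosophila Schneider cells; compounds preincubated 1 hr, reporter read after 20 hr at ambient temperature.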
BCR signal inh: inhibitors of chronic active B-cell receptor signaling; 0.05% of 340,000 active; ABC-DLBCL IkBa-CBG/CBR reporter, luminescence ratio, 4 h; Potency, µM (top dose mostly 46.1 µM), for the others: at the highest dose activity change, negative = inhibition, actives largely listed as inhibitors; active = well fitted inhibition curve with a large enough effect in the signal ratio, with a control signal flat, not every such curve was filed as active; inconclusive = small, poorly fitted or top-dose-only effect, or effect the other way, or a change in a side signal; the % refers to the signal ratio;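 also: potency is read from the fitted curve at half-maximal effect; plate controls were basal doxycycline-induced cells for no effect and cells given 10 µM MG132 for full effect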
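Cell line TMD8 (human ABC DLBCL), stably expressing tet-inducible CBG68-IkBa fusion and CBR; IMDM/0.5% FBS; cpd up to 46 uM; dox induction, 4 h, 37C/5% CO2; dual luminescence; green/red ratio; MG132 control.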
MCF10A rerep: DNA re-replication induction in MCF 10a cells; 2.9% of 350,000 active; MCF 10A DNA re-replication, Hoechst nuclear intensity, 48 h; Potency, µM (titrated, usually from 46.1 µM), for the others: at the highest dose activity, positive = re-replication, actives largely listed as activators; also: potency is read from the fitted curve at half-maximal effect; % of control where 0% means no effect; nearly all actives have a fitted effect of over 50% in size
VP16 counter: Gal4-VP16 reporter inhibition counter-screen. Drosophila S2 Gal4-VP16 UAS-luciferase, luminescence, 20 h. Potency, µM (highest dose often 53.6 µM), without a hit: top-dose activity, negative = inhibition, usual class: inhibitors. 3.5% of 310,000 active;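 also: Gal4-VP16 expression switched on by copper sulfate through the metallothionein promoter; potency is read from the fitted curve at half-maximal effect; % is scaled to controls: 0 for no effect and ±100 for the full control effect; nearly all actives have a fitted effect of over 50% in size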
Starred values were filed as active, the others as inactive; ? = inconclusive; · = no result given; ! = repeats disagree; [ ] = dose if it differs, or a comment. This is a sample that favours compounds with a hit; in the whole collection about 8.3% have one here. Unless noted, calls follow the shape of the dose curve; as a rule, active = well fitted curve in the direction sought with a large enough effect; inconclusive = small, poorly fitted or top-dose-only effect, or another doubt; inactive = no such curve, though single readings can be large; an effect the other way counts as inactive or inconclusive.

SMILES	Giardia kill	SW480 rerep	RORgamma inh	BCR signal inh	MCF10A rerep	VP16 counter
CC(=O)[O][Hg][c]1ccccc1	·	?	1.12µM*	·	43.1%	1.2%
CC(=O)C1=C(O)[C@@H]2[C@@H]3c4c[nH]c5cccc(c45)C[C@@H]3C(C)(C)N2C1=O	·	·	-32.1%	·	·	-29.7%
COc1cc(/C=C/[N+](=O)[O-])ccc1O	3.4	?	4.47µM*	20.6µM*	?	3.16µM*
Cc1nc(-c2nc(-c3c(C(=O)NNC(=O)c4ccc(Cl)cc4)noc3C)cs2)cs1	-1.6	6.5%	10µM*	-14.2%	?	?
CCOC(=O)CCN(SN(C)C(=O)Oc1cccc2c1OC(C)(C)C2)C(C)C	·	·	30.8%	·	·	29.4%
Cc1ccn2cc(C(=O)NCc3ccco3)nc2c1	18.9	-7.1%	4.2%	?	-0.7%	-2.1%
O=C1NC(=O)C2(Cc3ccccc3N3CCCC32)C(=O)N1c1ccc(Cl)cc1 (stereo not given)	9.0	0.5%	-1.8%	?	20.6µM*	7.8%
ClCC1C(CCl)C2(Cl)C(Cl)=C(Cl)C1(Cl)C2(Cl)Cl (stereo not given)	·	·	-12.4%	·	·	-7.3%
CCC1COC(Cn2cncn2)(c2ccc(Cl)cc2Cl)O1 (stereo not given)	·	·	-26.8%	·	·	0.1%
CCc1ccc(N2C(=O)NC(=O)/C(=C/c3cccn3CCOc3ccc(C)cc3)C2=O)cc1	17.9	?	?	-6.6%	20.6µM*	?
CCOC(=O)Cn1cc(C(=O)c2ccccc2F)c2ccccc21	-11.1	-4.3%	41.5%	6.0%	-1.6%	0.8%
CCOC(=O)c1cc(CC)sc1/N=C/c1c(O)[nH]c(=S)[nH]c1=O	21.1	-3.3%	17.8µM*	0.4%	-7.1%	?
CN1CCc2cc3c(c4c2[C@H]1Cc1ccccc1-4)OCO3	·	·	-34.6%	·	·	-26.2%
CC(C)(C)c1ccc(C(=O)NCCN2CCOCC2)cc1	51.8	?	·	·	-2.2%	·
Cc1ccccc1C1=NCC(=O)N(CC(=O)NCc2ccco2)c2sc3c(c21)CCCC3	-2.9	-2.3%	?	?	?	12.6µM*
O=C(c1[nH]nc2c1CCc1ccccc1-2)N1CCN(Cc2ccc3c(c2)OCO3)CC1	-3.4	18.5%	?	?	10.1%	-10.6%
O=c1c2cc(N3CCOCC3)ccc2[nH]c(=S)n1Cc1ccc(Cl)cc1	11.5	12.8%	8.91µM*	-2.6%	2.59µM*	0.562µM*
CCOC(=O)N1CCN(c2ncnc3c2[nH]c2ccc(F)cc23)CC1	3.5	3.7%	?	?	-1.7%	7.08µM*
CC(C)N1C(=O)/C(=C/C=C/c2ccco2)C(=O)N(Cc2ccco2)C1=O	26.3	?	?	-3.4%	9.2µM*	?
Cn1cc(/C=C(\C(=O)O)C(C(=O)O)=C2CCCCC2)c2ccccc21	-4.8	-25.2%	-15.2%	-1.4%	3.7%	-0.1%[10 µM]
NC(=S)c1cn(C2OC(CO)C(O)C2O)c2ncnc(N)c12 (stereo not given)	-18.1	-5.9%	7.08µM*	?	?	2.51µM*
Cc1ccc(S(=O)(=O)NP(=O)(Oc2ccccc2)Oc2ccccc2)cc1	-4.1	-2.2%	1.4%	7.7%	-2.2%	5.8%
O=C1[C@H]2[C@@H](C3CC3)N3C(=O)CN(CC4CC4)C(=O)[C@@]3(Cc3ccccc3)[C@H]2C(=O)N1c1ccccc1	-16.6	-0.4%	·	2.7%	-5.8%	·
Nc1ncnc2c1ccn2[C@@H]1O[C@H](CO)[C@@H](O)[C@H]1O	-9.2	?	0.631µM*	·	?	1.12µM*
COc1cc2c(c(OC)c1OC)-c1ccc(OC)c(=O)cc1[C@@H](NC(C)=O)CC2	13.8	0.0046µM*	-27.2%	?	0.0422µM*	-8.9%
SMILES	Giardia kill	SW480 rerep	RORgamma inh	BCR signal inh	MCF10A rerep	VP16 counter
COc1cc(/C=C(/C)[N+](=O)[O-])ccc1OCc1ccccc1Cl	-17.3	3.26µM*	3.98µM*	?	3.66µM*	?
S=C(S)N1CCCC1	22.3	3.0%	?	-9.8%	?	0.316µM*
c1ccc2c(c1)c1cc[n+]2CCCCC[n+]2ccc(c3ccccc32)NCCCCCN1	·	·	-31.4%	·	·	-12.1%
COc1ccc(/C=C2/C(=O)N(Cc3ccco3)C(=O)N(C(C)C)C2=O)cc1	7.6	5.7%	9.7%	0.2%	18.4µM*	7.0%
O=C(Nc1ccccc1[N+](=O)[O-])c1ccc(S(=O)(=O)N2CCCC2)cc1	-13.2	7.9%	?	2.9%	9.5%	5.7%
CC(C)(COCC1CO1)COCC1CO1 (stereo not given)	·	·	-0.7%	·	·	-21.3%
O=C(Oc1ccc(-c2cnc3ccccc3n2)cc1)c1ccco1	1.5	-24.4%	-32.1%	?	-177.3%[0.0737 µM]	?
CN1CCN(c2nc(Cl)ncc2F)CC1	-12.7	-14.7%[1.84 µM]	-4.2%	6.1%	-24.6%	-1.9%
CCN(CC)CCCC(C)N=C(c1ccccc1)c1c(O)n(C)c(=O)n(C)c1=O (stereo not given)	7.0	0.4%	0.631µM*	-0.8%	-14.2%	-0.8%
COc1cc(C=C2C(=O)NC(=O)NC2=O)ccc1OCc1ccc([N+](=O)[O-])cc1	10.3	-18.3%	4.0%	-2.1%	15.9%	0.3%
COC(=O)c1ccc(COc2ccc3c(C)c(C)c(=O)oc3c2)o1	-2.9	0.0%	19.1%	?	2.3%	-9.6%
Oc1ccc2c(c1)[C@@]13CCCCC1[C@@H](C2)N(CC1CCC1)CC3 (stereo not given in full)	·	·	21.3%	·	·	4.5%
CN(C)C(=O)Cl	·	·	-16.2%	·	·	26.1%
NNC(N)=S	·	·	14.1µM*	·	·	-12.7%
Cc1oc(-c2ccccc2)nc1CN1C(=O)C(C)N=C(c2ccccc2F)c2cc(Cl)ccc21 (stereo not given)	1.6	3.2%	12.6µM*	2.8%	?	-10.8%
S=C(S)N1CCNCC1	·	1.5%	5.8%	·	0.4%	-3.4%
Cc1onc(-c2ccccc2Cl)c1C(=O)Nc1cccc2cccnc12	0.1	13.2%	-27.9%[10 µM]	?	8.2µM*	3.3%
Cc1cccc(C(=O)NC2CC3CCCC(C2)N3Cc2ccccc2)c1 (stereo not given)	8.8	?	-6.5%	-1.0%	-14.4%	-18.5%
Cc1ccc(N=C=O)cc1N=C=O	·	·	?	·	·	11.7%
CCOc1cc(C=O)ccc1O	10.6	-5.3%	7.3%	4.5%	-10.1%	2.4%
O=C(CN1CC=C(c2ccccc2)CC1)Nc1c(Cl)cccc1Cl	-22.8	-5.4%	-10.6%	-0.3%	13.7%	-4.0%

Screening results (PubChem BioAssay)
